{
  "source": "PubChem BioAssay (NCATS)",
  "note": "Records with an inconclusive call do not appear. Active and inactive are the calls of the source. Calls follow the shape of the dose curve; as a rule, active = well fitted cell-killing curve with a large enough effect; inconclusive = small, poorly fitted or top-dose-only effect, or effect the other way; inactive = flat fitted curve, though single readings scatter. % is scaled to controls: 0 for no effect and ±100 for the full control effect; potency is read from the fitted curve at half-maximal effect.",
  "data": [
    {"tested_on": "CAOV3", "assay": "Primary qHTS to identify gynecologic anti-cancer compounds using libraries of approved drugs and bioactive compounds (AID 1345084); also: nearly all actives have a fitted effect of over 55% in size", "details": "Gynecologic cancer cell panel viability, ATPlite luminescence, 48 h; series mostly up to 57.5 µM; activity change, negative = cytotoxicity: at the top concentration", "text": "National Center for Advancing Translational Sciences [NCATS] Assay Overview: Chemotherapeutic drug responses vary from cancer to cancer and from patient to patient. These variations could be caused by a number of factors including patient genomic background, tumor mutations, tumor heterogeneity, and aspects of drug treatment. Chemotherapeutic drug resistance is also a common issue and can lead to ineffective treatment and patient death. Here we have profiled the cell killing effects of thousands of compounds to characterize the responses in three gynecological cancers, identify cancer-selective compounds, and understand the diversity of responses to these compounds from pan-cancer suppressors to single cell line selective compounds. In this assay, we screened a 7,914 compound drug library that included approved drug and bioactive compounds in six ovarian, three cervical, and […] placental cancer cell lines using the ATPlite assay for cell viability. […] The cervical cancer cell lines included HeLa, Ca Ski, and C-33 A. The placental cancer cell lines included JEG-3. HEK 293T cells were used as the control cell line to determine the selectivity index. ATPlite is a luminescence based assay reliant on the conversion of a luciferase substrate to light in the presence of ATP. As a cytotoxic compound will suppress growth and decrease the number of cells, the concentration of ATP will decrease, and less light signal will be detected in the well.\nAssay Protocol Summary: 1,000 cells in 4 uL of media were dispensed into white, solid bottom 1536-well plates using a Multidrop Combi (Thermo Scientific). The Assay plates were incubated for 16 hours at 37 C with 5% CO2 in assay plates, followed by the addition of 23 nL of DMSO or drug dissolved in DMSO. Each compound was assayed in five concentrations (0.092, 0.46, 2.3, 11.5, and 57.5 uM), using the automated Wako 1536 Pin Tool workstation and incubated at 37 C with 5% CO2 48 hours. 4 uL of ATPlite, the ATP monitoring reagent, was then added to the each well of the assay plates using the Multidrop Combi reagent dispenser followed by incubation for 15 minutes at room temperature. The resulting luminescence was measured using the ViewLux plate reader.", "values": [
      {"smiles": "Cc1cccc(C)c1NC(=O)c1ccc(N)cc1", "activity change, negative = cytotoxicity": "2.7% (inactive)"},
      {"smiles": "Cc1ncc(CO)c(CO)c1O", "activity change, negative = cytotoxicity": "2.67% (inactive)"},
      {"smiles": "Nc1ccc(O)cc1", "activity change, negative = cytotoxicity": "13.2% (inactive)"},
      {"smiles": "CSc1ccc(/C=C2/C(C)=C(CC(=O)O)c3cc(F)ccc32)cc1", "activity change, negative = cytotoxicity": "27.7% (inactive)"},
      {"smiles": "CCCC(=O)O[C@]1(C(=O)CC)CC[C@H]2[C@@H]3CCC4=CC(=O)CC[C@]4(C)[C@H]3[C@@H](O)C[C@@]21C", "activity change, negative = cytotoxicity": "-20% (inactive)"},
      {"smiles": "CC(=O)O[C@@H]1C(=O)O[C@@H]2[C@H]1OC(=O)[C@@H]2OC(C)=O", "activity change, negative = cytotoxicity": "5.58% (inactive)"},
      {"smiles": "CCCCCCCCCCCC[N+](C)(C)Cc1ccccc1", "Potency": "5.62 µM (active)"},
      {"smiles": "CC(=O)Nc1c(I)c(NC(C)=O)c(I)c(C(=O)O)c1I", "activity change, negative = cytotoxicity": "25.9% (inactive)"},
      {"smiles": "NC(=O)COCCN1CCN(C(c2ccccc2)c2ccc(Cl)cc2)CC1", "note": "(stereo not given)", "activity change, negative = cytotoxicity": "-5.65% (inactive)"},
      {"smiles": "Cc1sccc1Br", "activity change, negative = cytotoxicity": "32.2% (inactive)"},
      {"smiles": "N#CSCC(=O)O", "activity change, negative = cytotoxicity": "-3.09% (inactive)"},
      {"smiles": "CCCCOC(=O)CCCCCCCCC(=O)OCCCC", "activity change, negative = cytotoxicity": "10% (inactive)"},
      {"smiles": "O=c1[nH]c(=O)n([C@H]2O[C@H](CO)[C@@H](O)[C@@H]2O)cc1/C=C\\Br", "activity change, negative = cytotoxicity": "-7.17% (inactive)"},
      {"smiles": "CN1CCC(=C2c3ccccc3CCc3cccnc32)CC1", "activity change, negative = cytotoxicity": "-1.06% (inactive)"},
      {"smiles": "COc1ccccc1N1CCN(CC(O)COc2cc(OC)c(OC)c(OC)c2)CC1", "note": "(stereo not given)", "activity change, negative = cytotoxicity": "5.64% (inactive)"},
      {"smiles": "C/C(=N\\O)[C@@H](C)NCC(C)(C)CN[C@H](C)/C(C)=N/O", "activity change, negative = cytotoxicity": "12.4% (inactive)"},
      {"smiles": "CN1CCCN(C(c2ccccc2)c2ccc(Cl)cc2)CC1", "note": "(stereo not given)", "activity change, negative = cytotoxicity": "-4.77% (inactive)"},
      {"smiles": "C/C=C(/C(=C/C)c1ccc(OC(C)=O)cc1)c1ccc(OC(C)=O)cc1", "activity change, negative = cytotoxicity": "-11.9% (inactive)"},
      {"smiles": "OCCOCCN1CCN(C(c2ccccc2)c2ccc(Cl)cc2)CC1", "note": "(stereo not given)", "activity change, negative = cytotoxicity": "6.38% (inactive)"},
      {"smiles": "COC(=O)c1ccc(NC(C)=O)cc1OC", "activity change, negative = cytotoxicity": "-1.98% (inactive)"},
      {"smiles": "CCCCCC(=O)O[C@]1(C(C)=O)CC[C@H]2[C@@H]3CCC4=CC(=O)CC[C@]4(C)[C@H]3CC[C@@]21C", "activity change, negative = cytotoxicity": "-11.7% (inactive)"},
      {"smiles": "CCCC(=O)OCOC(=O)C1=C(C)NC(C)=C(C(=O)OC)C1c1cccc(Cl)c1Cl", "note": "(stereo not given)", "activity change, negative = cytotoxicity": "-2.48% (inactive)"},
      {"smiles": "COc1ccc(/C(C)=C/C(=O)O)c(OC)c1", "activity change, negative = cytotoxicity": "27.3% (inactive)"},
      {"smiles": "CC(C)Cc1ccc(C(C)C(=O)OCc2ccccn2)cc1", "note": "(stereo not given)", "activity change, negative = cytotoxicity": "-1.05% (inactive)"},
      {"smiles": "CN1Cc2cc(C(=O)N3CCC(C4CCNCC4)CC3)ccc2N[C@@H](CC(=O)O)C1=O", "activity change, negative = cytotoxicity": "3.68% (inactive)"},
      {"smiles": "CCOC(=O)C(=O)c1csc(NC=O)n1", "activity change, negative = cytotoxicity": "19% (inactive)"},
      {"smiles": "CN(C)CCOC(c1ccccc1)c1ccc(Br)cc1", "note": "(stereo not given)", "activity change, negative = cytotoxicity": "-18.4% (inactive)"},
      {"smiles": "CN=C(N)NC(=O)Nc1c(C)cccc1C", "activity change, negative = cytotoxicity": "6.7% (inactive)"},
      {"smiles": "CC(=O)OCC(=O)[C@@]1(O)[C@H](OC(C)=O)C[C@H]2[C@@H]3CCC4=CC(=O)C=C[C@]4(C)[C@@]3(F)[C@@H](O)C[C@@]21C", "activity change, negative = cytotoxicity": "-8.86% (inactive)"},
      {"smiles": "Fc1ccc(C(c2ccc(F)cc2)N2CCNCC2)cc1", "activity change, negative = cytotoxicity": "-0.992% (inactive)"},
      {"smiles": "CC(C)NCCCC1(C(N)=O)c2ccccc2-c2ccccc21", "activity change, negative = cytotoxicity": "0.44% (inactive)"},
      {"smiles": "CN1Cc2cc(C(=O)N3CCC(C4CCNCC4)CC3)ccc2NC(CC(=O)O)C1=O", "note": "(stereo not given)", "activity change, negative = cytotoxicity": "7.94% (inactive)"},
      {"smiles": "CC(=O)c1ccc(O)c(C(N)=O)c1", "activity change, negative = cytotoxicity": "9.83% (inactive)"},
      {"smiles": "O=[N+]([O-])c1ccc(-c2nc(-c3ccc(F)cc3)c(-c3ccncc3)[nH]2)cc1", "activity change, negative = cytotoxicity": "-29.7% (inactive)"},
      {"smiles": "O=C1Cc2cc(Cl)ccc2N1", "activity change, negative = cytotoxicity": "14.4% (inactive)"},
      {"smiles": "CC(=O)OC[C@H]1O[C@@H](OC(C)=O)[C@H](OC(C)=O)[C@@H]1OC(C)=O", "activity change, negative = cytotoxicity": "20.6% (inactive)"},
      {"smiles": "CC(C)=CCC/C(C)=C/CC/C(C)=C/CCC(=O)OC/C=C(\\C)CCC=C(C)C", "activity change, negative = cytotoxicity": "15% (inactive)"},
      {"smiles": "O=c1[nH]c2ccccc2c(=O)n1CCCl", "activity change, negative = cytotoxicity": "-2.01% (inactive)"},
      {"smiles": "CCCCOCCOC(=O)c1cccnc1", "activity change, negative = cytotoxicity": "-5.85% (inactive)"},
      {"smiles": "O=C1c2ccccc2CCc2ccccc21", "activity change, negative = cytotoxicity": "16.2% (inactive)"}
    ]}
  ]
}
